From PubChem BioAssay (NCATS) come the findings set out here.

“And” between values parts separate entries of the source, which are not always exact repeats. Equal entries are not always repeated. Records with an inconclusive call do not appear. Values without a mark were called inactive. The source made the active and inactive calls. Unless noted, the call rests on the fitted dose curve.

Experiment [1] can be described thus: AP1 Signaling Pathway (AID 357; active means well fitted curve in either direction with a large enough effect, not every such curve was filed as active;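 further: ME-180 reporter cells stimulated with EGF at its EC50 level; on the % scale 0 is the no-effect control and ±100 the full control effect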). The settings on record: ME-180 (cervical carcinoma) AP-1-bla reporter, EGF-induced, beta-lactamase ratio, 5 h; at 38 µM (top of the series) unless noted. Put shortly: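 A ratiometric CCF4 readout (405 nm excitation; 460 and 530 nm emission) quantified AP-1-driven beta-lactamase in ME-180 cells after 5 h with compound and EC50 EGF; AC50 values were derived for activators and inhibitors.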

Experiment [2] in a line: NFAT Signaling Pathway (AID 444; active means well fitted curve in either direction with a large enough effect, not every such curve was filed as active;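 further: carbachol stimulus at about its EC50 of 1 µM final; on the % scale 0 is the no-effect control and ±100 the full control effect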). The settings on record: Jurkat NFAT-bla M1, carbachol, beta-lactamase ratio, 5 h; at 38 µM (top of the series) unless noted. Put shortly:
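Jurkat cells carrying an NFAT-driven β-lactamase reporter and co-transfected muscarinic M1 receptor were treated with compound plus carbachol (1 uM final, an EC50 level) for 5 h at 37 °C. CCF4 loading followed for 1 h at RT; 460/530 nm ratio gave %activity.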

Experiment [3] deals with Cytochrome P450 1A2 (Homo sapiens) (UniProt P05177). Kind of experiment: p450-cyp1a2 (AID 410). Further: potency means the concentration at half of the fitted maximal effect.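 On activity change, negative = inhibition: -100% = full effect of reference inhibitor.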 Put shortly:
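Luminescent readout of luciferin formed from Luciferin-ME by human CYP1A2; data normalized against complete inhibition by 57 uM furafylline. Enzyme 20nM, substrate 100uM at Km, 100mM KPO4 buffer, 60 min reaction at room temperature.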

Cytochrome P450 1A2 (Homo sapiens), sequence (P05177 whole entry, looked up): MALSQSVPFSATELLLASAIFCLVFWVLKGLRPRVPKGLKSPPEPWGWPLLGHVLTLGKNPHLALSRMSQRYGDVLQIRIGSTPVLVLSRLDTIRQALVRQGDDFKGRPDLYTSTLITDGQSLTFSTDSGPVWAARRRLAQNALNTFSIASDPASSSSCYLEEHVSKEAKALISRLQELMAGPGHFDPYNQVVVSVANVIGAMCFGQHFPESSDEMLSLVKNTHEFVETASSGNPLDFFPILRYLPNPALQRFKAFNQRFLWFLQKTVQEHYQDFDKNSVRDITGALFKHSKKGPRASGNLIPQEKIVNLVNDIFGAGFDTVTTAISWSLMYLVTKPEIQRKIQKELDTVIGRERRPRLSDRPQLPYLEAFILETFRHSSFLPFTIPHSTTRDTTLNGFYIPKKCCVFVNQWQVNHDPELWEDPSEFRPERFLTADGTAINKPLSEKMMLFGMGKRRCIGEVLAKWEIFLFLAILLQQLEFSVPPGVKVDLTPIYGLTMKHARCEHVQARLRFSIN

Consider `COc1ccccc1N1CCN(CCN(C(=O)c2ccc(F)cc2)c2ccccn2)CC1`, for which the values for the activity change, negative = inhibition in experiment [1] and in experiment [2] were 1.26% and -0.748%, respectively. With `CCCCCCCC/C=C\CCCCCCCC(=O)NCCc1ccc(O)c(O)c1`, the Potency in experiment [3] is 20 µM (active). For the molecule `NC1(C(=O)O)CCCCC1`, the activity change, negative = inhibition in experiment [1] was -0.957%; in experiment [2] it was 3%. Consider `N[C@@H](Cc1ccc(O)c(I)c1)C(=O)O`, for which the figures for the activity change, negative = inhibition in experiment [1] and in experiment [2] were 9.71% [at 17.2 µM] and -2.26% [at 17.2 µM], respectively. For the molecule `COc1cc2c(CCNC(C)=O)c[nH]c2cc1O`, the Potency in experiment [3] is 31.6 µM (active). Still for that read-out and setting: then `O=c1oc(Cl)c(Cl)c2ccccc12`, with 1 µM (active). On to `O=C1Nc2ccc(I)cc2/C1=C/c1cc(Br)c(O)c(Br)c1`, for which the Potency in experiment [3] was 2.51 µM (active) and 794 nM (active). For the same molecule, the activity change, negative = inhibition in experiment [2] is -120% (active). As to `Oc1cc(O)c2c(c1)O[C@H](c1ccc(O)c(O)c1)[C@@H](O)C2`, in experiment [3], the Potency entry is “inactive”. Same read-out and setting: with `O=C(O)c1ccccc1Nc1cccc(OCc2ccc3ccccc3n2)c1` the figure was 12.6 µM (active) and 1 µM (active).
